A number with no mark means an inactive call. The source made the active and inactive calls. Rule as the data show it, unless noted: active = nuclear beta-catenin stimulation mostly above about 4.2% (no sharp cut-off); inactive = mostly below about 10%.
Assay: IRF3 reporter activation in THP-1 macrophages, cell-based, PMA-stimulated THP-1, luminescence (AID 1053176; call rule not given here)
Settings: PMA-differentiated THP-1, IRF3 reporter luminescence; hits give high values
In the case of `Cn1cc(C2=C(c3cn(CCCNC(N)=N[N+](=O)[O-])c4ccccc34)C(=O)NC2=O)c2ccccc21`, the fraction signal was 0.0015.
In the case of `CNC(=O)Oc1cc(C)c(/C=C/c2cncc(C(=O)NC)c2)c(C)c1`, the fraction signal was -0.0105.
Molecule `O=C(NC1NNC2NNC(c3cccnc3)CC21)C1CC1` (configuration not stated) has a fraction signal of 0.001.

Assay: stimulators of nuclear beta-catenin in C2C12, primary screen, imaging, WNT3A-conditioned medium, mouse C2C12, NPC library (AID 1117326); also: reference of the scale not given here
Settings: at 10 µM, hits give high values
Work on `CNC(=O)Oc1cccc2ccccc12` yielded a nuclear beta-catenin stimulation of 7.6%.
`C1CN2CCC1CC2` gave a nuclear beta-catenin stimulation of 0.4%.
Molecule `Cc1nnc2n1-c1sc(CCc3ccc(CC(C)C)cc3)cc1C(c1ccccc1Cl)=NC2C` (configuration not stated) has a nuclear beta-catenin stimulation of -1%.
Work on `CCC1(c2ccccc2)C(=O)N(COC)C(=O)N(COC)C1=O` yielded a nuclear beta-catenin stimulation of 0.6%.
For `C[C@@]12CCCCC[C@@H](Cc3ccc(O)cc31)[C@H]2N`, the nuclear beta-catenin stimulation was -0.5%.
Molecule `CCN(CC)C(=O)N[C@@H]1C=C2c3cccc4[nH]cc(c34)C[C@@H]2N(C)C1` has a nuclear beta-catenin stimulation of 0.6%.
Molecule `O=C(NC(O)C(Cl)(Cl)Cl)NC(O)C(Cl)(Cl)Cl` (configuration not stated) has a nuclear beta-catenin stimulation of 0.9%.
In the case of `CCCCCCCCCCCCNCCNCCNCC(=O)O`, the nuclear beta-catenin stimulation was 92.8% (active).
Work on `O=C(N[C@H]1N=C(c2ccccc2F)c2cccc3c2N(CC3)C1=O)c1cc2ccccc2[nH]1` yielded a nuclear beta-catenin stimulation of 1.3%.
Work on `CCOP(=S)(OCC)O/N=C(\C#N)c1ccccc1` yielded a nuclear beta-catenin stimulation of -0.3%.
`OCCOc1ccccc1` gave a nuclear beta-catenin stimulation of 0.5%.
`Cc1c(Cl)c(=O)oc2cc(OP(=O)(OCCCl)OCCCl)ccc12` showed a nuclear beta-catenin stimulation of 0.5%.
In the case of `CCCN(CCC)C(=O)Cc1c(-c2ccc(Cl)cc2)nc2ccc(Cl)cn12`, the nuclear beta-catenin stimulation was -2%.
For `O=C(CCl)c1ccc(Cl)cc1Cl`, the nuclear beta-catenin stimulation was 3.3% (active).

Source: PubChem BioAssay
